Bioassay records (PubChem BioAssay)
In the library only some 10% were active in any assay of this set; here they are far more common.
KB-3-1 tox: KB-3-1 parental cell cytotoxicity. AID 1347075. Potency, µM (top dose mostly 46.1 µM), usual class: cytotoxic. KB-3-1 viability, CellTiter-Glo ATP luminescence, 72 h. 400,000 tested, 1.4% active; further: nearly all actives have a fitted effect of over 60% in size
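KB-3-1 cells, DMEM (no phenol red) + 10% FBS; compound by pin transfer, 72 h, 37 °C. Readout: CellTiter-Glo luminescence after 10 min. Data normalized, curve-fitted.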
MCF10A rerep: DNA re-replication induction in MCF 10a cells. MCF 10A DNA re-replication, Hoechst nuclear intensity, 48 h. Potency, µM (highest dose often 46.1 µM), usual class: activators. 350,000 tested, 2.9% active; further: nearly all actives have a fitted effect of over 50% in size
SW480 rerep: DNA re-replication induction in SW480 cells; 340,000 tested, 1.8% active; AID 624297; Potency, µM (titrated, usually from 46.1 µM), most hits filed as activators; SW480 DNA re-replication, Hoechst DNA content imaging, 48 h; further: nearly all actives have a fitted effect of over 55% in size
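First, 250 cells per well were seeded. Next, compound or vehicle (23 nL) was pinned in, plates sat 48 hr at 37 C. Finally Hoechst was added for 40 min before fluorescence scanning.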
VP16 counter: counter-screen for ROR gamma inhibitors: Gal4-VP16 reporter; 310,000 tested, 3.5% active; Potency, µM (highest dose often 53.6 µM), actives largely listed as inhibitors; Drosophila S2 Gal4-VP16 UAS-luciferase, luminescence, 20 h; AID 2546;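 further: Gal4-VP16 expression switched on by copper sulfate through the metallothionein promoter; nearly all actives have a fitted effect of over 50% in size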
RORgamma inh: inhibitors of mouse ROR gamma transcriptional activity; Potency, µM (doses to about 53.6 µM), hits mostly inhibitors; 310,000 tested, 5.4% active; P51450; Drosophila S2 Gal4-RORgamma UAS-luciferase reporter, 20 h; further: nearly all actives have a fitted effect of over 60% in size
Target sequence (P51450 whole entry, looked up, the tested form may be a part): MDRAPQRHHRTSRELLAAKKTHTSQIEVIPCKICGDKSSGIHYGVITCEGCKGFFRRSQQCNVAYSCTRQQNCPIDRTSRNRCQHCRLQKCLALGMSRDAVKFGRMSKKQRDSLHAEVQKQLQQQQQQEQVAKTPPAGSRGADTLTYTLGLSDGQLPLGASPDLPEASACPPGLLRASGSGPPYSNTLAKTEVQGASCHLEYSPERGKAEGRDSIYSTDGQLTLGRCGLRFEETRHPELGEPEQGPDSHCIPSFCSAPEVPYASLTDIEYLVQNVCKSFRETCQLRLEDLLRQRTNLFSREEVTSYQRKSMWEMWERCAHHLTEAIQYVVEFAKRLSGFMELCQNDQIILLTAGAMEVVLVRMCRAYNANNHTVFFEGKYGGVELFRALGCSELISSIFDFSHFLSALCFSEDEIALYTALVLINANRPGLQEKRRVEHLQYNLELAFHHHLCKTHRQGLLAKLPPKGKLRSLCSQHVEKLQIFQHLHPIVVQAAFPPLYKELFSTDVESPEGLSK
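ROR gamma transcriptional activity was tracked as Gal4-UAS luciferase output in stably transfected Drosophila Schneider cells, with compound added 1 hr before 700 uM copper sulfate induction and a 20 hr ambient-temperature incubation.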
KB-V1 cytotox: KB-V1 MDR subline cytotoxicity; KB-V1 MDR cells viability, CellTiter-Glo, 72 h; Potency, µM (doses to about 46.1 µM), hits mostly cytotoxic; 400,000 tested, 3.4% active; further: nearly all actives have a fitted effect of over 60% in size
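qHTS viability screen in drug-selected KB-V1 MDR cells: 72 h compound treatment at 37 degrees C, ATP luminescence end point.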
A number is an active result; – = inactive; ? = inconclusive; · = no result given; [ ] = remark or other dose. The call rests on the fitted dose curve; in most records, active means well fitted curve in the direction sought with a large enough effect; inconclusive means small, poorly fitted or top-dose-only effect, or another doubt; inactive means no such curve, though single readings can be large; an effect the other way counts as inactive or inconclusive.

SMILES | KB-3-1 tox | MCF10A rerep | SW480 rerep | VP16 counter | RORgamma inh | KB-V1 cytotox
CC(C)(C)NC(=O)COc1ccc(CNCCc2ccccc2)cc1 | – | – | – | – | – | ?
CC1CCCC2(C1)NC(=S)c1c(sc3c1CCCC3)N2 (centres undefined) | – | – | – | ? | 32µM | –
Cc1ccc(C)c(SC2=NS(=O)(=O)c3ccccc32)c1 | – | · | · | · | · | –
Cc1ccc(OCC(=O)Nc2ccc3nc(SCCOc4ccccc4)sc3c2)cc1 | – | · | · | · | · | –
CCOC(=O)C1C(=O)C=C(c2ccccc2)CC1c1ccccc1 (centres undefined) | – | ? | – | · | · | ?
Cc1ccccc1-n1c(C)cc(/C=N/Nc2ccc([N+](=O)[O-])cn2)c1C | – | – | ? | 5.6µM | 6.3µM | –
Cc1nc(-c2ccc(Cl)cc2)sc1C1(C)CC(c2ccc(F)cc2)=NO1 (centres undefined) | – | 10.3µM | – | – | – | –
C[C@@H](C(=O)Nc1ccc2ccccc2c1)[C@H]1C[C@]1(C)[C@H](NP(=O)(c1ccccc1)c1ccccc1)c1ccccc1 | · | – | 23µM | – | – | ·
COC(=O)c1ccccc1NC(=O)N1CCN(C(=O)c2ccco2)CC1 | ? | – | – | – | – | 7.3µM
Cn1c(-c2ccccc2)cc2c3no[n+]([O-])c3ccc21 | 3.66µM | ? | 3.66µM | ? | 6.31µM | ?
CCCN1C(=O)C(O)(C2CC(=O)CC(C)(C)O2)c2ccccc21 (centres undefined) | ? | ? | 16.4µM | – | – | ?
CC[n+]1c(/C=C(\C)SC)sc2ccccc21 | – | – | – | ? | ? | –
Cc1ccc(OCc2nc(-c3ccc(C(=O)NCCc4ccc(S(N)(=O)=O)cc4)cc3)oc2C)cc1 | – | · | · | · | · | –
Cc1ccc(Cl)cc1-n1nnc(-c2nc(-c3ccc4c(c3)OCO4)no2)c1C | – | · | · | · | · | –
Cn1cc(C2NC(=O)c3ccccc3N2)c2ccccc21 (centres undefined) | 1.16µM | 2.91µM | 5.8µM | · | · | 1.46µM
COc1ccccc1CNC(=O)COc1cc2c(c3oc(=O)cc(C)c13)CCC(C)(C)O2 | – | ? | ? | – | – | 16µM
CCCS(=O)(=O)NC(=O)C1(C)CCN(C(=O)c2ccc(C(F)(F)F)nc2C)C1 (centres undefined) | – | · | · | · | · | –
O=C(NC(=S)Nc1ccccn1)c1cncc(Br)c1 | – | – | – | 7.94µM | 7.94µM | –
Cc1ccccc1C(=O)Nc1cccc(-c2nnc(SCC(=O)NCc3ccco3)n2C)c1 | – | · | · | · | · | –
COc1ccc(C2C(C#N)=C(N)Oc3cc(N)ccc32)cc1 (centres undefined) | – | – | – | – | – | –
COc1ccc(C(=O)c2sc(Nc3ccccc3)nc2N)cc1OC | ? | ? | ? | ? | – | 15µM
CNC(=S)NNC(=O)c1cccn(Cc2ccc(Cl)c(Cl)c2)c1=O | – | – | – | – | – | ?
COc1cccc(NC(=S)N2CCCC2)c1 | – | – | – | – | – | ?
CCn1c2ccccc2c(=O)c2ccccc21 | – | 23µM | 23µM | – | – | –
CCC(=O)NC[C@H](Cc1ccc(OCCc2nc(-c3ccccc3)oc2C)cc1)N/C(C)=C\C(=O)c1ccc(C(F)(F)F)cc1 | · | · | · | – | ? | ·
SMILES | KB-3-1 tox | MCF10A rerep | SW480 rerep | VP16 counter | RORgamma inh | KB-V1 cytotox
Cc1cnc(CNc2nc(-c3ccccc3C(F)(F)F)nc3ccccc23)cn1 | · | · | · | – | – | ·
COc1ccccc1-c1nn2c(C(F)(F)F)nnc2s1 | ? | – | – | – | – | 7.3µM
COc1ccc(N2CCN(C(=O)CSc3nnc4c(C)cc5c(C)cc(C)cc5n34)CC2)cc1 | – | – | – | – | ? | ?
Cc1oc2ncn(CC(C)C)c(=O)c2c1C(=O)NCCCN1CCC(C)CC1 | – | · | · | · | · | –
COc1ccc(C2(OC)Oc3cc(OC)ccc3C(=O)C2(O)OC)cc1 (centres undefined) | ? | ? | – | · | · | 2.91µM
O=C(c1cc(N2C(=O)C3C4CCC(C4)C3C2=O)ccc1Cl)N1CCN(c2ccccc2F)CC1 (centres undefined) | ? | – | ? | – | ? | 4.11µM
O=C(c1ccc(N2CCN(C(=O)c3cccc(F)c3)CC2)cc1)c1cccc(F)c1 | – | ? | – | – | – | 4.1µM
Cc1cc(-c2n[nH]c(=S)n2Cc2ccco2)nn1C | – | – | – | – | ? | ?
O=C(CN1CCCCC1)NC(=O)NC1CCCC1 | – | – | – | – | – | –
COc1ccc(C(=O)N2CCC[C@@]3(CCN(Cc4ccc(C#N)cc4)C3)C2)cc1 | · | · | · | – | – | ·
COc1cccc2sc(Nc3nc4ccc(NC(C)=O)cc4s3)nc12 | 16µM | 3.3µM | ? | – | – | –
COC(=O)[C@@H]1Cc2c([nH]c3ccccc23)C(C)(C)N1C(=O)CCl | ? | 18.4µM | 6.51µM | – | – | ?
COc1ccc(Nc2nc(-c3ccccc3)nc3ccccc23)c(OC)c1 | – | ? | ? | – | – | –
CC(=O)C1=C(O)C=C2Oc3c(C(C)=O)c(O)c(C)c(O)c3[C@]2(C)C1=O | · | · | · | – | – | ·
CCn1c(SCC(N)=O)nnc1-c1ccc2[nH]c(C)c(C)c2c1 | 5.8µM | – | – | – | – | 21µM
CCCc1nc2oc3c(NCCN4CCOCC4)ncnc3c2c2c1CCCC2 | – | – | – | – | ? | 1.8µM
Cc1ccc(NC(=O)N2CCCCCC2)cc1C | – | – | – | – | – | –
CCCCCCCCN1CC(Cc2cc3ccccc3c3ccccc23)N(c2ccccc2)c2ccccc2C1=O (centres undefined) | ? | · | · | · | · | –
CCCC/C=C/[C@H](C)[C@@](C)(COC(=O)c1ccc(Br)cc1)Cc1ccccc1 | · | · | · | – | – | ·
CO/N=C/c1ccc(N2CCN(C(=O)c3cccc(C(F)(F)F)c3)CC2)c([N+](=O)[O-])c1 | ? | – | ? | ? | ? | 10µM
Cc1ccc(C)c(C(=O)C[n+]2cccc(Br)c2)c1 | ? | · | · | · | · | –
Cn1ccnc1C(O)c1cc(C(C)(C)C)c(O)c(C(C)(C)C)c1 (centres undefined) | – | – | – | ? | 10µM | –
CC(C)(C)NNC(=S)Nc1cccc(F)c1 | – | ? | – | 3.5µM | 0.63µM | –
COc1ccc(C=O)cc1COc1ccc([N+](=O)[O-])c(C)c1 | – | ? | 15µM | – | – | –
COCCCn1cc(CN2CC(N3CCN(Cc4cccc(C)c4)CC3)CS2(=O)=O)nn1 (centres undefined) | – | · | · | · | · | –
CCOC(=O)CC(=O)CSc1nc2c(cc1C#N)CCC2 | – | 4.6µM | ? | ? | ? | –
O=C(N/N=C/c1ccc(Br)s1)c1ccco1 | – | – | – | 10µM | 6.31µM | –
